These results are taken from ChEMBL document CHEMBL4513216, “Probing the Open Global Health Chemical Diversity Library for Multistage-Active Starting Points for Next-Generation Antimalarials” (ACS Infect Dis, 2020).

In all, about 69,000 compounds went through this assay and about 8,600 (12%) showed an effect of 50% or more. The sample holds strong results, similar compounds and a random draw of the others, so the mix is not that of the screen.

For the experiment, the system named is Plasmodium berghei. The experiment in a line: Screen against P. berghei liver stage (PbLuc), transformed with Luciferase, at 10uM. The class given is functional, HepG2. Particulars: tested at 10 uM.
With `COc1cccc(CC(=O)N2CC[C@H]3[C@@H]2CCC(=O)N3C)c1`, the INHIBITION worked out at -3.51%. As for `OCCCNC1CCc2cc3c(cc21)OCCO3` (stereo not drawn), the INHIBITION is on record as -56.6%. Next, `Cc1c(Cl)c(C(=O)NCc2ccc(F)cc2)nn1C`: -6.18%. Turning to `CN(Cc1ccon1)C1CCN(c2cccc(-c3cscn3)c2)CC1`, the INHIBITION is reported as 30.9%. As for `CC(C)c1ccc(OCCNC(=O)c2ccoc2)cc1`, the figure is 87.1%; as for `O=C(O)C1(Cc2cc(-c3ccccc3F)no2)CCOCC1`, 21.9%; as for `O=C1CC(c2ccc(C(=O)O)cc2)c2c(sc3c2CCCC3)N1` (stereo not drawn), 89.3%. Consider `CC1(C)CC(N(Cc2ccccc2)Cc2ncc[nH]2)CC(C)(C)N1`, for which the INHIBITION is 10.26%. Turning to `COc1ccc(NC(=O)CSc2nc(C)cc(C)n2)cn1`, the INHIBITION is listed as -5.69%. Consider `Cc1nc(N)ncc1C(=O)N1CCCC(CCc2ccccc2F)C1` (stereo not drawn), for which the INHIBITION was 43.9%. Turning to `CC(C)(C)c1cc(=O)n2c(n1)SCC(C(=O)NCc1cccs1)C2` (stereo not drawn), the INHIBITION stood at 28%.

For `CCc1cc(N(C)CCc2c(C)n[nH]c2C)ncn1`, the INHIBITION is 23%. Next, `CC(C)(C)NC(=O)CN1CCCN(Cc2ccc(C#N)cc2)CC1`: -7.77%. `CC(Cc1cccc(F)c1)NCc1cnc(N2CCN(C)CC2)nc1` (stereo not drawn): the INHIBITION is reported as 23.2%.

With `Cc1nn(C)cc1-c1cc(-c2cn(C)nc2C)n(CC(=O)NC2CC2)n1`, the INHIBITION is reported as 15.2%. Next, `Cc1cc(C(=O)NC(C)Cc2ccc(N(C)C)cc2)n(C)n1` (stereo not drawn): 44.7%.

With `Cc1ccc2c(c1)SCC(=O)N2Cc1noc(C2CC2)n1`, the INHIBITION came to -0.578%. Next, `CN1CCN(C(=O)COCc2nc(-c3ccncc3)no2)CC1`: 11.4%; `COc1ccccc1NC(=O)NCC(O)c1ccc(F)cc1F` (stereo not drawn): 12.7%; `CN(CC(C)(C)O)C1CCCN(Cc2noc(C3CC3)n2)C1` (stereo not drawn): 25.1%. As for `CC(=O)c1cc(Br)cc(F)c1OCC(=O)NC(C)C`, the figure is 56.9%; as for `Clc1ccc(OCCCN2CCN(c3cnccn3)CC2)cc1`, 54.4%. In the case of `CC1CN(CC(=O)NCc2cccs2)CCN1c1nccs1` (stereo not drawn), the INHIBITION is 36.1%. As for `CCN1CCCC1CN(Cc1cc[nH]n1)CC1CCN(CCOC)CC1` (stereo not drawn), the figure is 45%; as for `O=C(c1cc(Cl)c2c(c1)OCO2)N1CCN(c2ncccn2)CC1`, 15.4%; as for `Cc1cc2nc(C(C)C)cc(NC(C)c3nncn3C3CCCC3)n2n1` (stereo not drawn), 51.2%.

Turning to `CCn1c(C)nnc1SCCNc1cc(COC)ncn1`, the INHIBITION was 8.51%. Regarding `CCOCC1CN(C(=O)c2ccncc2)Cc2nn(C)cc21` (stereo not drawn), the INHIBITION stood at -46.9%. Next, `CCCS(=O)(=O)CCSc1cccc(C#N)c1`: 51.4%; `COCCN1CCCC2(CCN(c3nccnc3N(C)C)C2)C1=O` (stereo not drawn): -52.2%. Consider `Cc1c(NC(=O)CN2CCC(Oc3cnccn3)CC2)cnn1C`, for which the INHIBITION is listed as 0.696%. Next, `COCCNC(=O)CN1CCCC1c1c(C)nn(C)c1Cl` (stereo not drawn): 36.1%; `COc1cc(C2CC(=O)c3c(O)cc(O)cc3O2)ccc1O` (stereo not drawn): -17.1%. As for `Cc1[nH]nc2ncc(C(=O)N3CCN(CC(C)O)CC3)cc12` (stereo not drawn), the figure is -0.96%; as for `c1cnc(N2CCC(c3csc(Nc4cnccn4)n3)CC2)nc1`, 76.7%; as for `CCc1noc(CCC(=O)N[C@@H]2CC[C@@H](n3ccnc3)[C@@H]2O)n1`, 8.72%. Next, `COCCNC(=O)[C@H]1C[C@@H]2CCN(CCc3ccccc3)C[C@@H]2O1`: 22.9%. As for `Cc1nn(-c2ncnc3[nH]cnc23)c2c1C(C(C)(C)C)CC(=O)N2` (stereo not drawn), the INHIBITION was -4.35%.

In the case of `Cc1cc(C)c(CNC(=O)N2CCN(c3ccncc3)CC2)c(=O)[nH]1`, the INHIBITION is given as -21.45%.

`CN1CCOC(CN(C(=O)CN2CCCC2=O)c2nccs2)C1` (stereo not drawn): the INHIBITION is on record as 48.1%. In the case of `O=C(Cc1cccnc1)N1CCC2(CC1)CCN(C1CCOCC1)C2`, the INHIBITION is given as -3.19%.

Consider `CN(C)C(=O)C1CCN(C2CCN(CC3CCC3)CC2)CC1`, for which the INHIBITION is 26.5%. Next, `O=C(c1ccco1)N1CC(S(=O)(=O)c2ccc(Cl)cc2)C1`: 50.5%.

With `CCC(NC(=O)c1c(C(=O)O)cnn1C)c1ccc(C)cc1C` (stereo not drawn), the INHIBITION is given as 15.9%.

Turning to `Cc1ccccc1N1CCN(c2nc(N(C)C)nc3c2CCNC3)CC1`, the INHIBITION came out at 88.5%. As for `Fc1ccc(CNC2CCN(CCc3ccncc3)CC2)cc1F`, the figure is 21.5%; as for `CNc1cc2c(nn1)CCN(C(=O)c1cccc3c1OCCO3)C2`, 51.1%. Next, `Cc1noc2nc3c(c(C(=O)/N=c4\[nH]nc(C(C)C)s4)c12)CCC3`: 38%. As for `Cc1cnn(CC2CCCCN2c2ncnc3ccccc23)c1` (stereo not drawn), the figure is -34.6%; as for `COc1ccc(C2CCCN2C(=O)NCCn2ccnc2)cc1` (stereo not drawn), 21.425%. On to `COc1ccc(NC(=O)CCC(C)C)c(N2CCN(C(C)=O)CC2)n1`, for which the INHIBITION was determined as 68.8%.

Regarding `CS(=O)(=O)N1C[C@@H](Oc2ccccn2)[C@H]2OCCC[C@H]21`, the INHIBITION amounted to 29%. As for `CC1=C(C(=O)N(C)Cc2n[nH]c3c2CCCCC3)C(C)NC(=O)N1` (stereo not drawn), the figure is 17.5%.
